An excerpt weighted towards active compounds, which were near 4.4% of everything screened.
tim23-1 inh – inhibits growth of tim23-1 mutant yeast; AID 463212; inhibition, % at 20 µM; 330,000 tested, 1.3% active; S. cerevisiae tim23-1 growth, BacTiter-Glo luminescence, 24 h;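 active = growth inhibition of the mutant yeast at or above 50%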;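 also: temperature-sensitive mutant grown at 25 °C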
TIM10 inh – inhibits growth of TIM10 yeast strain; inhibition, % at 10 µM; S. cerevisiae TIM10 strain growth, BacTiter-Glo luminescence, 24 h; 330,000 tested, 1.4% active; AID 463195;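 active = inhibition of 40% or more at the single tested concentration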;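 also: wild-type TIM10 isogenic control strain grown at permissive 25 °C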
SKKanGAS inh – inhibitors of SKKanGAS S. pyogenes growth in kanamycin (SK-promoter or general growth effect) | BacTiter-Glo, 6 h | inhibition, % at 7.5 µM | 300,000 tested, 1.3% active | AID 1662;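 active = mean replicate score, as percent of positive control median, at least 50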;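 also: strain carries kanamycin resistance gene driven by streptokinase promoter and grows in 40 µg/ml kanamycin; loss of luminescence reflects streptokinase promoter inhibition or plain growth inhibition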
PfHsp90 set2 – reduces growth (ATP signal) of yeast expressing P. falciparum Hsp90; S. cerevisiae expressing PfHsp90, BacTiter-Glo ATP, 48 h; yeast lacking PDR1 and PDR3 efflux regulators; inhibition, % at 9.4 µM; 310,000 tested, 0.32% active; AID 504621;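 active = every replicate shows inhibition above about 80%, whatever the replicate mean, limit read from the data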
tim10-1 inh – inhibits growth of tim10-1 mutant yeast; AID 463190; inhibition, % at 20 µM; 330,000 tested, 2.2% active; S. cerevisiae tim10-1 ts strain growth, BacTiter-Glo, 24 h;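 active = inhibition of at least 40%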;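 also: mutant grown at 25 °C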
tim10-1 conf – tim10-1 yeast growth inhibition, confirmed; S. cerevisiae tim10-1 ts strain growth, BacTiter-Glo, 24 h; AID 463213; shares compounds with tim10-1 inh; inhibition, % at 20 µM; 7,400 tested, 56% active;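 active = inhibition of yeast growth at or above a set limit in either of two repeat tests at 20 µM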;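 also: tim10-1 mutant grown at permissive 25 °C to find synthetic lethal compounds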
Of the large screens only hits and unclear results are named; the others gave an inactive call (follow-up assays come after a bar, where shown).

COC(=O)C1CCN(C(=O)COc2ccc(S(=O)(=O)N3CCOCC3)cc2Cl)CC1	none (no result: SKKanGAS inh)
COc1cccc(C(=O)/C=C/c2ccc(OCC#N)c(OC)c2)c1	tim10-1 inh 43 | tim10-1 conf inactive
Cc1c(OCC(=O)NCCCN2CCOCC2)ccc2c3c(c(=O)oc12)CCCC3	tim10-1 inh 46 | tim10-1 conf inactive
COc1ccc(C(=O)COC(=O)c2sc(C)nc2C)cc1F	none (no result: SKKanGAS inh)
Oc1c(Cl)cc(Cl)cc1/C=C/c1ccc2cccc(O)c2n1	SKKanGAS inh 102.2, tim10-1 inh 43.2 | tim10-1 conf 33.1
COc1ccc2nc(SC(C)C(=O)NCC(=O)Nc3ccc(F)c(F)c3F)[nH]c2c1 (stereo not drawn)	none (no result: SKKanGAS inh)
CC(=NNC(=O)c1cccc(S(=O)(=O)N2CCOCC2)c1)c1ccccc1	none (no result: SKKanGAS inh)
Cc1nc([N+](=O)[O-])c(Br)n1CC(=O)c1ccc(Cl)cc1	tim10-1 inh 43 (no result: PfHsp90 set2) | tim10-1 conf 38
O=C(O)Cc1coc2ccc3ccccc3c12	tim10-1 inh 43.8 (no result: PfHsp90 set2) | tim10-1 conf 48.4
Oc1cccc2ccc(/C=C/c3cccs3)nc12	SKKanGAS inh 119.6, tim10-1 inh 41.0 | tim10-1 conf inactive
CSc1ccccc1NC(=S)N/N=C/c1cccn1Cc1ccc(F)cc1	tim10-1 inh 44 | tim10-1 conf inactive
CN(C)c1ccc(C(=O)c2ccc(O)cc2O)cc1	tim10-1 inh 40.9 | tim10-1 conf inactive
CN(C)C(=O)C12CCC(C)(c3nc4ccccc4nc31)C2(C)C (stereo not drawn)	tim10-1 inh 42.1 | tim10-1 conf inactive
O=C1NC(c2cccc(OCc3ccccc3)c2)Nc2ccccc21 (stereo not drawn)	none (no result: tim23-1 inh, TIM10 inh, SKKanGAS inh, tim10-1 inh)
COc1ccc(N2CCC(CNC(=S)Nc3cccc(C)c3)C2)cc1 (stereo not drawn)	none
CCn1ccnc1CN(C)Cc1cn(-c2cc(C)ccc2C)nc1-c1ccccc1	tim10-1 inh 41.5 | tim10-1 conf inactive
O=C(Nc1ccc(S(=O)(=O)N2CCCCC2)cc1)c1ccc(F)cc1	tim10-1 inh 49 | tim10-1 conf 48
N/C(Cc1ccc([N+](=O)[O-])cc1)=N\OC(=O)COc1ccccc1Cl	none
Cc1cccc(N=C2Sc3nc4c(C)c(C)ccc4cc3CN2CCN2CCOCC2)c1	tim10-1 inh 52.8 | tim10-1 conf 36.6
Cc1ccc(/C=C2\CCCC3=C2NC(=S)NC3c2ccc(C)cc2)cc1 (stereo not drawn)	none
Cc1cc(C)nc(N2N=C(CSc3ccc(Cl)cc3)CC2=O)n1	tim10-1 inh 45 | tim10-1 conf inactive
Oc1c(Cl)cc(Cl)c2c1NCCC2	SKKanGAS inh 68.6, tim10-1 inh 49.7 | tim10-1 conf inactive
O=C(Cc1cccc(C(F)(F)F)c1)Nc1cc(S(=O)(=O)N2CCOCC2)ccc1N1CCCC1	none (no result: SKKanGAS inh)
CC1(C)Cc2c(ccc3ccccc23)/C(=C/C(=O)N2CCCCC2)N1	tim10-1 inh 45.1 | tim10-1 conf 32.0
CCCn1c(N)c(C(=O)CSc2nnc(C3CC3)n2Cc2ccccc2)c(=O)n(C)c1=O	none (no result: SKKanGAS inh)
COc1ccc(-c2cc(C(F)(F)F)nc(N3CCN(Cc4ccccc4)CC3)n2)cc1OC	tim10-1 inh 45.7 | tim10-1 conf inactive
Cc1cc(-c2ccc(C)c(S(=O)(=O)NCc3ccc(Br)cc3)c2)on1	tim10-1 inh 43.2 | tim10-1 conf inactive
COc1cccc(N=C2CC(C)(C)CC(=O)/C2=C(/O)c2ccccc2)c1	tim10-1 inh 43 | tim10-1 conf inactive
c1ccc(-c2nnc(-c3ccccn3)c(-c3ccccn3)n2)nc1	none (no result: PfHsp90 set2)
O=C(Nc1nnc(-c2ccco2)o1)c1cccc(N2C(=O)CCC2=O)c1	none
C/C(=N\N=c1/sc2ccccc2n1C)c1ccc(N2CCOCC2)cc1	none
O=C1/C(=C/c2ccc([N+](=O)[O-])cc2)CCc2ccccc21	none (no result: PfHsp90 set2)
Cc1ccsc1C(=O)OC(C)C(=O)NC1CCCCC1C (stereo not drawn)	none (no result: SKKanGAS inh)
O=C(CNc1ccc2ccccc2c1)N/N=C/c1ccncc1	none
CO/N=C/c1ccc(N2CCN(C(=O)c3ccc(F)cc3)CC2)c([N+](=O)[O-])c1	none
COc1cccc(NC(=O)CN(C)C(=O)Cc2c(C)nc3ccccc3c2C)c1	none (no result: SKKanGAS inh)
CC(NC(=O)CN1c2cccc3cccc(c23)S1(=O)=O)c1ccc(S(N)(=O)=O)cc1 (stereo not drawn)	none (no result: PfHsp90 set2)
CCC(C)OC(=O)C[N+](C)(C)CCOC1CC2CCC1(C)C2(C)C (stereo not drawn)	tim10-1 inh 41.2 | tim10-1 conf inactive

Compound activity as filed in PubChem.
